Screens (PubChem BioAssay)
Pf growth 48h – inhibits P. falciparum growth in the first generation, 48 h; P. falciparum luciferase growth in erythrocytes, 48 h; Potency, µM (highest dose often 28.7 µM), for inactives: at the top dose activity change, negative = inhibition, hits mostly inhibitors; hit rate 5.9% among 310,000; note: % is set by controls: 0 for no effect and ±100 for the full control effect
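Compounds are pin-transferred into medium, infected erythrocytes (2% hematocrit, 0.1% parasitemia final) are added, and plates sit one parasite generation at 37 C in 5% CO2. Detection reagent is then added and luminescence measured.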
Pf growth 96h – P. falciparum growth inhibition at 96 hours. Potency, µM (highest dose often 28.7 µM), for inactives: top-dose activity change, negative = inhibition, hits mostly inhibitors. P. falciparum luciferase reporter growth, 96 h. AID 504834. hit rate 6.9% among 320,000; note: % is set by controls: 0 for no effect and ±100 for the full control effect
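P. falciparum expressing integrated firefly luciferase grown in erythrocytes (2% hematocrit, 0.05% parasitemia final) with compounds for 96 hours at 37 C, 5% CO2. Growth inhibition read as loss of luminescence after adding luciferase detection reagent.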
NS1 function inh – influenza NS1 inhibition | hit rate 0.4% among 270,000 | Potency, µM (doses to about 46.1 µM), for inactives: at the top dose activity, positive = more growth; calls by dose curve; note: actives are rising curves; nearly all actives have a fitted effect of over 50% in size
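A cell-based growth assay was used: compounds that relieve NS1-induced slow growth of budding yeast raise OD600. Assay medium was yeast nitrogen base with ammonium sulphate and -URA supplement, pH 6.0, with 2% galactose.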
SARS PLP yeast – blocks SARS-CoV papain-like protease in a yeast assay. S. cerevisiae expressing SARS-CoV PLpro, growth rescue. hit rate 0.19% among 330,000. AID 485353. Potency, µM (doses to about 32.9 µM), for the others: at the highest dose activity, positive = growth rescue, hits mostly activators; calls by dose curve; note: 0% is about no effect; nearly all actives have a fitted effect of over 55% in size
HCV inh – inhibitors of hepatitis C virus infection. Huh7.5.1 HCVcc-Cre infection, luciferase reporter, 44 h. hit rate 3.4% among 340,000. Potency, µM (series often up to 41.8 µM), inactives show top-dose activity change, negative = inhibition, most hits filed as inhibitors. AID 651820; note: % is set by controls: 0 for no effect and ±100 for the full control effect
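Reporter virus HCVcc-Cre (~0.5 moi) infects cells exposed to compound; seeding density 1,000 cells/well with 4 h settling beforehand. Luminescence, 15 sec read, taken 44 h post-infection following a 15 min RT substrate incubation.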
AMA1-RON2 inh – inhibitors of Plasmodium falciparum AMA1-RON2 interaction. AlphaScreen AMA1-biotinylated RON2 peptide binding. Potency, µM (titrated, usually from 58.2 µM), without a hit: at the highest dose activity change, negative = inhibition, hits mostly inhibitors. hit rate 0.2% among 360,000. AID 720542;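 note: 0% = vehicle wells and -100% = peptide control; nearly all actives have a fitted effect of over 45% in size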
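AMA1 (3D7) with his tag at 25 nM final met compounds first, then biotinylated RON2 peptide at 25 nM; detection used donor plus acceptor beads, 10 µg/mL apiece, read by AlphaScreen after 30 min at room temperature.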
* marks the source's active call; other numbers are inactive results; ? = inconclusive; . = no result shown; [ ] = remark or other dose. Rows were chosen to be rich in hits. Some 12% of all compounds tested hit in one or more screens of this group. Unless noted, calls come from the whole dose curve; as a rule, active = well fitted curve in the direction sought with a large enough effect; inconclusive = small, poorly fitted or top-dose-only effect, or another doubt; inactive = no such curve, though single readings can be large; an effect the other way counts as inactive or inconclusive. Potency is the fitted concentration of half-maximal effect.

SMILES	Pf growth 48h	Pf growth 96h	NS1 function inh	SARS PLP yeast	HCV inh	AMA1-RON2 inh
NC(=O)c1ccsc1NC(=O)COC(=O)c1cnccn1	-11%	18%	.	-1%	42%	-1%
COc1ccc(Cl)cc1NS(=O)(=O)c1cccc(C(=O)NCC(c2ccco2)N2CCCC2)c1 (stereo not drawn)	-3%	?	.	3%	-17%	-8%
N#CC1(c2ccccc2)CCC(=NO)CC1 (stereo not drawn)	.	1.9µM*	-2%	26%	19%	-7%
Cn1cc(S(=O)(=O)c2ccccc2)c(=O)c2cc(Cl)ccc21	5%	14%	10%	2%	-12%	4%
O=C(NC1CC1)c1cc2c(s1)-c1ccccc1OC2	.	13µM*	-161%	-20%	11µM*	3%
c1ccc(-n2ccnc2)cc1	37%	9%	4%	10%	13%	-13%
Fc1ccc(-n2c(-c3ccc4ccccc4n3)n[nH]c2=S)cc1	6%	0%	0%	0%	14%	106%
C=CCn1c(COc2cc(C)ccc2C(C)C)nnc1SCC(=O)c1c(N)n(C)c(=O)n(C)c1=O	-15%	?	6%	-11%	0%	2%
CCOc1cc(CNCCc2c[nH]c3ccccc23)cc(Cl)c1OC	?	6.6µM*	-11%	-2%	10µM*	?
C/C=C/C(=O)N1CC2(CC(c3cccc(NC(=O)COc4ccc(Cl)cc4)c3)=NO2)C[C@@H]1C(N)=O (stereo partly drawn)	13µM*	5.2µM*	-3%	2%	7%	-1%
COc1ccccc1N1CCN(/N=C/C(Cl)=C/c2ccccc2)CC1	208%	84%	0%	-4%	?	?
CCOC(=O)CSc1nc2sc3c(c2c(=O)n1-c1ccc(OCC)cc1)CCN(C)C3	13µM*	0.74µM*	0%	0%	?	10%
O=C(CC1C(=O)NCCN1Cc1ccoc1)NCCCn1ncc2ccccc21 (stereo not drawn)	-15%	0%	-2%	-1%	5%	6%
Cc1cccc(Cl)c1NC[C@H](O)CN1CCN(C)CC1	.	.	-8%	.	.	.
CCN(Cc1ccccc1)S(=O)(=O)c1ccc(C(=O)Nc2nnc(C)o2)cc1	9.3µM*	?	-135%	13%	?	45%
Cc1c(C(C)(C)C)s/c(=N/S(=O)(=O)c2ccccc2)n1C	?	47%	28%	0%	10%	2%
O=C(NC1CCCCC1)c1cc(N2C(=O)CCC2=O)ccc1Cl	27%	?	-16%	1%	1%	6%
CCOC(=O)c1ccc(NC(=O)c2cn(-c3ccccc3)nc2-c2ccncc2)cc1	4.1µM*	0%	16%	-10%	?	7%
COC(=O)c1c(N)n(-c2ccc(N3CCOCC3)cc2)c2nc3ccccc3nc12	.	.	2%	2%	.	.
CN(c1ccccc1)c1nccc(=O)[nH]1	.	.	.	.	-17%	1%
COc1ccc(OCc2nnc(SCC(=O)c3ccccc3)o2)cc1	-2%	46%	-8%	-1%	-6%	30%
Nc1ccn([C@@H]2O[C@H](C(=O)N[C@H](CO)Cc3ccccc3)[C@@H](O)[C@H]2O)c(=O)n1	.	.	.	.	.	22%
COc1ccc(CN(C(=O)c2snc(C(N)=O)c2N)C(CC(C)C)C(=O)NC2CCCCC2)cc1 (stereo not drawn)	12µM*	?	21%	-4%	-6%	19%
COc1ccc(COc2cc(-c3cccc(OC)c3)nc3ccc(NC(=O)c4ccccc4)cc23)cc1	12µM*	12µM*	?	0%	?	12%
O=C(NCc1ccccc1)N(Cc1cc2cc3c(cc2[nH]c1=O)OCCO3)CC1CCCO1 (stereo not drawn)	.	8.3µM*	-3%	0%	10%	-4%
SMILES	Pf growth 48h	Pf growth 96h	NS1 function inh	SARS PLP yeast	HCV inh	AMA1-RON2 inh
Nc1nc(SCC(=O)NCC2CCCO2)[nH]c(=O)c1NC(=O)c1ccc(F)c(F)c1 (stereo not drawn)	1%	17µM*	9%	-1%	7%	-5%
Cc1ccc(S(=O)(=O)c2cnc3cc(C)nn3c2N)cc1	215%	5.9µM*	.	2%	23%	2%
CCOC(=O)c1[nH]c(C)c(C(=O)OCC(=O)N2CC(=O)Nc3ccccc32)c1C	?	9.3µM*	0%	-1%	?	-17%
CCn1c(=NC(=O)c2ccc(S(=O)(=O)N(C)C)cc2)sc2cccc(OC)c21	8.3µM*	?	.	-2%	?	-13%
COC(=O)[C@H](Cc1ccccc1)NC(=O)NCc1ccccc1	-6%	1%	0%	0%	18%	-3%
CC1(C(=O)NS(=O)(=O)c2ccc(C#N)cc2)CCN1C(=O)C1(c2ccc(Cl)cc2)CC1 (stereo not drawn)	.	.	.	.	.	-2%
COc1ccc(-c2noc(CN3CCN(C(=O)c4cccs4)CC3)n2)c(OC)c1OC	-2%	?	-2%	-3%	3%	-4%
COc1ccccc1C(=O)NNC(=S)NC(=O)c1cc(OC)c(OC)c(OC)c1	-12%	13µM*	-4%	0%	?	111%
COCCNC(=O)C1(C)CCCN(C(=O)c2cccnc2SC)C1 (stereo not drawn)	.	.	.	.	.	-1%
COc1cccc(N2CCN(Cc3nc4ccccc4c(=O)[nH]3)CC2)c1	-5%	.	0%	0%	6%	-4%
CCN(c1ccccc1)S(=O)(=O)c1ccc(C(=O)Oc2ccc(C(C)=O)cc2)cc1	-19%	0%	11%	0%	11%	-5%
CC(=O)O[C@]1(C)N=NC2(CCCCC2)O1	.	.	-2%	.	.	.
CC(=O)c1sccc1NC(=O)CC(C)(C)CC(=O)O	18%	17%	1%	0%	15%	3%
Cc1nc(-c2cccc(S(=O)(=O)N3CCOCC3)c2)cs1	13µM*	72%	19%	7%	-18%	-4%
CSc1c(CN2CCN(C)CC2)c2ccccc2n1C	.	.	.	.	0%	-5%
O=C(COc1ccc(Cl)cc1)Nc1cc(S(=O)(=O)N2CCCCC2)ccc1N1CCCCC1	12µM*	2.3µM*	12%	2%	?	-11%
CCN(c1ccccc1)S(=O)(=O)c1ccc(OC)c(NC(=O)c2cc(Cl)ccn2)c1	?	6.6µM*	.	-5%	-14%	-10%
COCCCN1CC(=O)N2C(c3ccccc3)c3[nH]c4ccccc4c3C[C@H]2C1=O (stereo partly drawn)	.	?	-8%	2%	30%	-9%
Cc1ccc(/C=N\NC(=O)c2ccc3c(c2)OCO3)o1	66%	1.3µM*	-17%	-2%	8%	21%
